Source: PubChem
Only a selection was taken, and hits are over-represented in it overall.
KDM5B inh: blocks human KDM5B histone demethylase activity; Q9UGL1; KDM5B demethylase, FDH-coupled NADH fluorescence (FDH is formaldehyde dehydrogenase); Potency, µM (doses to about 57.7 µM), hits mostly inhibitors; actives 2.6% (n = 220,000); AID 1347165; active = well fitted inhibition curve with a large enough effect; also: 0% is about no effect; nearly all actives have a fitted effect of over 70% in size
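Coupled FDH/NAD⁺ fluorescence readout. KDM5BΔAP 200 nM final; compound titration, 10 min RT preincubation; substrate mix 12.5 µM H3K4me3, 25 µM 2-OG, 50 µM Fe(II), 100 µM ascorbate, 0.25 mM NAD⁺, 0.25 U/mL FDH; ΔRFU over 30 min.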
* hit, by the source's call; i = inactive; + = active, no number. Potency is read from the fitted curve at half-maximal effect.

SMILES	KDM5B inh
COc1cccc(CC(=O)N2CC(CNc3ccccc3)C3(C2)CN(c2ccccc2)C3)c1 (centres undefined)	18µM*
CN(C)c1ccc(-c2ccnc(N[C@H]3CO[C@H]4[C@@H]3OC[C@@H]4NC(=O)NCc3ccccc3)n2)cc1	28µM*
O=C(Nc1c(NC2CCCC2)c2ccccc2oc1=O)c1ccc(Cl)cc1	i
COCCNC(=O)C[C@@H]1c2nc(NC(=O)c3ccnc(Cl)c3)sc2C[C@@H]2[C@](C)(CO)[C@H](O)CC[C@]21C	i
N#Cc1cccc(NC(=S)O[C@@H]2CO[C@H]3[C@@H]2OC[C@@H]3n2nnnc2SCc2ccco2)c1	16µM*
CCn1c(SC(C)C(=O)Nc2nccs2)nnc1-c1ccco1 (centres undefined)	i
O=C(C1CCCC1)N1CC2(CCN(Cc3ccccn3)CC2)Cc2ccccc21	i
COc1ccc(-c2cc(-c3c(C)noc3C)cc3c2C(=O)N(C)C3)cn1	32µM*
CC(=O)c1ccc(N2CCN(C(=O)c3cc(F)c(F)cc3C)CC2)c(F)c1	i
CC(O)c1ccc(NC(=O)c2nn(C(C)C)c(=O)c3ccccc23)cc1 (centres undefined)	i
Cc1ccc(-c2csc(NC(=O)c3ccccc3F)n2)s1	i
CN(C)C[C@@H]1CN(c2ncccn2)C[C@H]1NC(=O)c1cnco1	32µM*
CCOc1ccc(CN(C)C(=O)NC(c2ccc3c(c2)OCCCO3)C(C)C)cc1 (centres undefined)	i
CN1Cc2cccn2CC1CNC(=O)c1nccn1C (centres undefined)	14µM*
O=C(c1ccsc1)N1CCN(c2cc(-c3ccc(Cl)cc3)[nH]n2)CC1	i
C/C=C/Cn1c(SCc2ccc(F)cc2)nc2c1c(=O)[nH]c(=O)n2C	i
Cc1ccc(C)c2c(=O)cc(CSc3nnc(-c4cccc(F)c4)n3C)[nH]c12	i
CN(C)C[C@@H]1CN(c2ccncn2)C[C@H]1NC(=O)Cc1ccsc1	i
CC(C)NC(=O)c1nc(-c2ccc(Cl)nc2)c2cnccn12	+
CCOc1ccc(-c2cc3c(=O)n(CC(=O)Nc4c(C)cccc4C)ccn3n2)cc1	i
CS(=O)(=O)Nc1ccc(-c2csc(NC3CC3)n2)cc1	i
CN1CCCC1CCNc1nccc(-c2cnn(-c3ccc(F)cc3)c2)n1 (centres undefined)	28µM*
CC(C)C(=O)NC(NC(C)(C)C)C(Cl)(Cl)Cl (centres undefined)	i
COC(=O)C1=C(C)N(c2ccccc2)C(=S)NC1c1cccs1 (centres undefined)	i
COCCN1C(=O)c2ccccc2C(C(=O)NCCc2ccc(F)cc2)C12CCCC2 (centres undefined)	28µM*
SMILES	KDM5B inh
CC(=O)N1CCCN(C(=O)c2ccc3c(c2)NC(C)(COc2cccnc2)CO3)CC1 (centres undefined)	i
O=C(CC1(O)C(=O)N(Cc2ccccc2)c2ccccc21)c1ccccc1Cl (centres undefined)	i
COC(=O)COc1ccc(C(=O)N[C@@H]2CN(C(=O)Nc3ccc(F)cc3)CCC[C@H]2O)cc1	i
Cc1cccc(C)c1NC(=O)N1CCC(C(=O)c2ccc(F)cc2)CC1	i
Cc1cc(Cn2cc3c4c(cccc42)[C@H](CC(C)C)N[C@H](C(=O)NC2CCCC2)C3)no1	i
Nc1nc2c(c(=O)[nH]1)CCN(C(=O)CC(c1ccccc1)c1ccco1)C2 (centres undefined)	18µM*
NC(=O)CN1CCN(c2ccnc3c(F)ccc(F)c23)CC1	i
CC(C)NC(=O)c1cc(-c2ccco2)nc2ccccc12	i
CCOc1ncccc1CNC(=O)c1cc2cc(OC)ccc2nc1C	i
Cc1onc(-c2ccccc2)c1C(=O)NC(C)CCc1ccccc1 (centres undefined)	i
CC1(C)CC(N2CCCCC2)=CC(=NCCCN2CCOCC2)C1	i
COc1cccc(-c2ccnc3c2c(=O)[nH]c(=O)n3Cc2ccco2)c1	i
Cc1nc2cc(F)ccc2cc1C(=O)NCc1cccnc1-n1cncn1	i
CN1CCN(c2cc(N3CC[C@H](CO)[C@H](O)C3)nc(N)n2)CC1	i
O=C(O)c1ccc(-c2nnc3ccc(NC(=O)C4CCC4)cn23)cc1	32µM*
Fc1ccccc1-c1noc(-c2nc(-c3ccncc3)no2)n1	i
CCC(CC)C(NC(=O)CCc1cccs1)c1ccccc1 (centres undefined)	i
CN1CCN(Cc2ccc(Nc3cnc4ccc(-n5ccnc5)nn34)cc2)CC1	i
O=S(=O)(Cc1coc(-c2cccc(Cl)c2)n1)CC1CCCO1 (centres undefined)	i
COCCNC(=O)Cn1nc(-c2ccc(C)cc2)c2ccccc2c1=O	i
COc1ccc(-c2noc([C@@H]3CCCN3C(=O)c3ccccc3Cl)n2)cc1OC	i
Cc1ccoc1C(=O)N1CC(F)(F)C[C@H]1c1nc(C2CC2)no1	i
CC1(c2ccccc2)N(Cc2ccc(O)cc2)C(=O)OC12CCN(C(=O)c1cccnc1)CC2 (centres undefined)	i
CC(Cc1ccccc1)NC(=O)C1(c2ccccc2)CCCC1 (centres undefined)	i
CCC[C@H]1CN(CC(=O)NCCc2ccc(F)cc2)C[C@@H]1NC(C)=O	i
SMILES	KDM5B inh
COc1ccc2c(c1)O/C(=C\c1cccc(OS(C)(=O)=O)c1)C2=O	i
CCOc1ncccc1C(=O)N1CCc2onc(-c3ccccc3F)c2C1	i
CC1c2ccsc2CCN1C(=O)c1n[nH]c(=O)c2ccccc12 (centres undefined)	i
Cc1cc(SCC(=O)NCCCN2CCCC2=O)nc2ccccc12	i
Cc1cccc(-c2ccc3c(c2)C(=O)N2CC[C@H](NC(=O)NC(C)C)[C@H]2C(=O)N3)c1C	i
Cc1ccc(-n2nc3n(c2=O)CCN(C(=O)c2ccc(Cl)nc2)C3)cc1	25µM*
COc1ccc(CNC(=O)c2nc3nc(-c4ccccc4)c(Cl)cc3n2C)cc1OC	35µM*
Cc1cccc(/C=N/NC(=O)c2ccc(C(C)(C)C)cc2)c1	i
CN1[C@@H](CCC(=O)N2CCN(c3ccccn3)CC2)CNC(=O)[C@@H]2[C@H]1CCN2Cc1ccc(O)cc1	32µM*
Cc1ccc(-c2nn(CC(=O)O)c(=O)c3ccccc23)cc1	i
N#Cc1cccc(NC(=O)CCCNC(=O)C2CC2)c1	i
O=C1c2cccn2CC(CNS(=O)(=O)Cc2ccccc2)N1Cc1ccccc1 (centres undefined)	i
Cc1cc(-c2ccccc2)nc(Nc2nc(C)c3ccccc3n2)n1	i
O=C(Nc1ccc2c(c1)OCCO2)N1CCC(Cc2nc(C3CC3)n[nH]2)C1 (centres undefined)	i
Cc1ccc(-n2nc(N3CCN(C(=O)Nc4ccccc4C)CC3)ccc2=O)cc1C	i
CCOC(=O)CCCN1CCC(CO)CC1	i
O=C(Nc1cccc(OCC2CCCO2)c1)C1CCCCC1 (centres undefined)	i
O=C(Nc1cccc(Cl)c1)N1CCN(c2ccc(Cl)c(Cl)c2)CC1	i
O=C(NCc1cccs1)c1ccc2c(c1)n(Cc1cccc(F)c1)c(=O)c1ccnn12	28µM*
COc1cccc(CNC(=O)c2cc3n(n2)CC(c2ccc4c(c2)OCO4)OC3)c1 (centres undefined)	i
CC(C)Cn1nc(C(=O)NN2C(=O)NC(c3ccccc3)(c3ccccc3)C2=O)c2ccccc2c1=O	i
CCCNc1c(NC(=O)Nc2ccccc2OCC)c(=O)oc2ccccc12	i
O[C@@H]1C[C@@H](c2nc(-c3ccccc3)no2)N(Cc2ncc[nH]2)C1	i
CCc1nc(-c2c3n(c(=O)n(Cc4ccc(C)cc4)c2=O)CCCC3)no1	i
Cn1c(=O)c2c(ncn2CCC(=O)Nc2ccccc2F)n(C)c1=O	i
